Legend:
Details in all cases: Compound Concentration (nM):1000
[1] = system: GRK1
[2] = system: T1, GRK2
T1 construct: gene ADRBK1

[3] = system: T2, GRK3
T2 construct: gene ADRBK2

[4] = system: GRK4
[5] = system: GRK7
[6] = system: GSK3A
[7] = system: GSK3B
[8] = system: T3, HASPIN
T3 construct: gene GSG2

[9] = system: HCK
[10] = system: HIPK1
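Further: KINOMEscan scanMAX binding as percent activity remaining versus control; lower means stronger binding.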

| SMILES | Percent Control [1] [%] | Percent Control [2] [%] | Percent Control [3] [%] | Percent Control [4] [%] | Percent Control [5] [%] | Percent Control [6] [%] | Percent Control [7] [%] | Percent Control [8] [%] | Percent Control [9] [%] | Percent Control [10] [%] |
| --- | --- | --- | --- | --- | --- | --- | --- | --- | --- | --- |
| NS(=O)(=O)c1ccc(N/N=C2\C(=O)Nc3ccc(-c4cnco4)cc32)cc1 [GW276655] | 87 | 94 | 100 | 39 | 81 | 15 | 80 | 0.3 | 95 | 35 |
| COc1cccc(-c2c[nH]c3c(N/N=C/c4ccncc4)ncnc23)c1 [GW814408X] | 100 | 100 | 100 | 62 | 100 | 0 | 1 | 51 | 91 | 29 |
| COc1ccc2c(-c3ccnc(Nc4cccc(OC(F)(F)F)c4)n3)cnn2n1 [GW810372X] | 97 | 100 | 98 | 100 | 100 | 34 | 97 | 72 | 100 | 0.7 |
| Cl.O=C(Nc1ccc(Oc2ccc3[nH]c(NC(=O)c4ccccc4)nc3c2)cc1)Nc1cc(C(F)(F)F)ccc1F [GW709042A] | 99 | 100 | 97 | 100 | 100 | 100 | 99 | 92 | 71 | 94 |
| CC1=C(C(=O)Nc2ccc3[nH]ncc3c2)C(c2ccc3ccccc3c2)CC(=O)N1 (stereo not shown) [GSK270822A] | 78 | 38 | 17 | 100 | 100 | 100 | 100 | 96 | 68 | 87 |
| Cl.O=C(Nc1ccc(Oc2ccc3[nH]c(NC(=O)c4ccco4)nc3c2)cc1)Nc1cc(C(F)(F)F)ccc1F [GW683134A] | 100 | 100 | 100 | 100 | 100 | 100 | 88 | 100 | 41 | 100 |
| COc1cc(/C=N/Nc2ncnc3[nH]ncc23)ccc1O [GW578748X] | 83 | 100 | 78 | 100 | 100 | 34 | 78 | 0.2 | 64 | 24 |
| Cl.O=S1CCN(Cc2ccc(-c3ccc4ncnc(Nc5ccc(OCc6ccccc6)c(F)c5)c4c3)o2)CC1 [GW576924A] | 98 | 100 | 100 | 100 | 100 | 100 | 100 | 96 | 100 | 100 |
| CCS(=O)(=O)c1ccc(OC)c(Nc2ncc(-c3cccc(OC)c3)o2)c1 [GW580509X] | 100 | 100 | 100 | 100 | 100 | 91 | 85 | 83 | 49 | 42 |
| CCn1c(-c2nonc2N)nc2c(C#CC(C)(C)O)nc(OCCNC)cc21.Cl [GSK949675] | 77 | 100 | 100 | 100 | 69 | 18 | 55 | 100 | 100 | 42 |
| NS(=O)(=O)c1ccc(N/N=C2\C(=O)Nc3ccc(Cl)cc32)cc1 [GW280670X] | 100 | 100 | 100 | 100 | 100 | 54 | 91 | 97 | 100 | 98 |
| CN(C)c1cc2c(Nc3ccc4c(cnn4Cc4ccccc4)c3)ncnc2cn1 [GW282974X] | 78 | 100 | 86 | 100 | 97 | 98 | 100 | 82 | 57 | 78 |
| COc1cc2ncn(-c3cc(O[C@H](C)c4ccccc4Cl)c(C(N)=O)s3)c2cc1OC [GSK237701A] | 100 | 95 | 97 | 18 | 99 | 85 | 97 | 94 | 64 | 68 |
| CN(C)CCNC(=O)Nc1ccc(N(C)c2ccnc(Nc3ccc(CS(C)(=O)=O)cc3)n2)cc1.Cl [GW830900A] | 89 | 100 | 89 | 7.1 | 96 | 100 | 85 | 100 | 100 | 88 |
| COc1ccc(COc2ccc(Cc3cnc(N)nc3N)cc2OC)cc1 [GW632580X] | 93 | 97 | 93 | 100 | 100 | 95 | 95 | 88 | 90 | 100 |
| CC(C)COC(=O)c1ccc2c(c1)/C(=C/Nc1ccc(S(N)(=O)=O)cc1)C(=O)N2 [GW416981X] | 86 | 100 | 100 | 43 | 100 | 45 | 71 | 18 | 100 | 88 |
| COc1cc(C)c(N(C)C(=O)CN(C)C)cc1Nc1nc(Nc2cccc(F)c2C(N)=O)c2cc[nH]c2n1 [GSK2219385] | 69 | 100 | 80 | 100 | 70 | 100 | 100 | 41 | 100 | 71 |
| Cl.O=C(O[C@H]1CN[C@H](C#Cc2cc3ncnc(Nc4ccc5c(cnn5Cc5ccccc5)c4)c3s2)C1)N1CCOCC1 [GSK200398A] | 86 | 100 | 80 | 100 | 84 | 93 | 90 | 93 | 100 | 91 |
| NS(=O)(=O)c1ccc(Nc2ncc(-c3ccccc3)o2)cc1 [GW572399X] | 100 | 100 | 100 | 100 | 100 | 99 | 83 | 100 | 100 | 100 |
| O=C(Nc1n[nH]c2nc(-c3ccc(O)cc3)c(Br)cc12)C1CC1 [SB-725317] | 100 | 100 | 100 | 100 | 100 | 7.5 | 0.5 | 100 | 100 | 22 |

| SMILES | Percent Control [1] [%] | Percent Control [2] [%] | Percent Control [3] [%] | Percent Control [4] [%] | Percent Control [5] [%] | Percent Control [6] [%] | Percent Control [7] [%] | Percent Control [8] [%] | Percent Control [9] [%] | Percent Control [10] [%] |
| --- | --- | --- | --- | --- | --- | --- | --- | --- | --- | --- |
| Cc1cc(O)cc(C)c1/C=C/c1cncc(C(N)=O)c1 [GW435821X] | 95 | 100 | 100 | 100 | 100 | 96 | 100 | 55 | 38 | 100 |
| O=C1Nc2ccc(C(=O)c3ccco3)cc2C1=Cc1cc(Cl)c(O)c(Cl)c1 [GW406108X] | 60 | 100 | 97 | 100 | 65 | 67 | 69 | 2.2 | 98 | 11 |
| COc1cc2ncnc(Nc3ccc4c(cnn4Cc4ccccc4)c3)c2cc1OC.Cl [GW282449A] | 100 | 100 | 100 | 100 | 100 | 100 | 100 | 99 | 21 | 100 |
| Nc1ncnc2occ(-c3ccc(NC(=O)Nc4cc(C(F)(F)F)ccc4F)cc3)c12 [GW770249X] | 100 | 100 | 98 | 100 | 100 | 23 | 100 | 100 | 74 | 51 |
| Cl.c1ccc(Cc2nc3ccc(Nc4ncnc5ccccc45)cc3[nH]2)cc1 [GR269666A] | 100 | 100 | 100 | 91 | 100 | 100 | 99 | 88 | 100 | 100 |
| NS(=O)(=O)c1ccc(N/N=C2\C(=O)Nc3ccc(C(=O)NCCc4c[nH]cn4)cc32)cc1 [GW300660X] | 80 | 100 | 99 | 100 | 100 | 50 | 19 | 3.6 | 100 | 25 |
| COC(=O)Nc1nc2ccc(Oc3ccc(NC(=O)Nc4cc(C(F)(F)F)ccc4F)cc3)cc2s1.Cl [GW693917A] | 81 | 91 | 71 | 100 | 84 | 100 | 99 | 76 | 51 | 87 |
| CCc1ccc(Oc2nccc(-c3c(-c4ccc(F)cc4)ncn3C3CCNCC3)n2)cc1 [SB-242719] | 92 | 94 | 90 | 100 | 100 | 97 | 100 | 86 | 99 | 80 |
| COc1ccc2cc(-c3c(-c4ccncc4)nc(-c4ccc(S(C)(=O)=O)cc4C)n3C)ccc2c1 [SB-633825] | 70 | 81 | 63 | 100 | 94 | 100 | 100 | 94 | 72 | 77 |
| COc1ccc2[nH]c3c4[nH]c5ccc(OC)cc5c4c4c(c3c2c1)C(=O)NC4=O [GW296115X] | 95 | 88 | 70 | 100 | 64 | 100 | 68 | 76 | 74 | 56 |
| C/C(Nc1ccc(S(N)(=O)=O)cc1)=C1/C(=O)Nc2ccccc21 [GW335962X] | 85 | 98 | 100 | 100 | 97 | 90 | 97 | 33 | 79 | 79 |
| CN1CCN(C(=O)c2ccc(NC(=O)Nc3ccc(N(C)c4ccnc(Nc5ccc(CS(C)(=O)=O)cc5)n4)cc3)cc2)CC1.Cl [GW830263A] | 100 | 100 | 97 | 4.5 | 100 | 100 | 95 | 92 | 100 | 72 |
| COc1ccccc1-c1cc(/C=C2\C(=O)Nc3ncc(Br)cc32)cc(Br)c1O [GW442130X] | 100 | 100 | 100 | 100 | 63 | 100 | 100 | 100 | 100 | 66 |
| CCS(=O)(=O)c1ccc(OC)c(Nc2ncc(-c3cccc(F)c3)o2)c1 [GW621970X] | 100 | 100 | 100 | 100 | 100 | 94 | 91 | 79 | 32 | 82 |
| COc1cccc(-n2ncc3c(N/N=C/c4ccncc4)ncnc32)c1 [GW784752X] | 99 | 84 | 100 | 88 | 87 | 16 | 2.5 | 75 | 100 | 28 |
| CC1=C(C(=O)Nc2ccc3[nH]ncc3c2)C(c2ccc(Cl)c(Cl)c2)CC(=O)N1 (stereo not shown) [GSK299115A] | 89 | 16 | 20 | 100 | 99 | 100 | 100 | 84 | 81 | 72 |
| COc1cc(N2CCN(C(C)C)CC2)ccc1Nc1nc(Nc2ccc(F)cc2C(=O)NC[C@@H](O)CO)c2cc[nH]c2n1 [GSK1392956A] | 91 | 100 | 67 | 94 | 93 | 100 | 98 | 86 | 100 | 15 |
| C[C@@H](Oc1cc(-n2cnc3ccc(OC4CCN(C)CC4)cc32)sc1C(N)=O)c1ccccc1Cl [GSK579289A] | 75 | 86 | 78 | 37 | 85 | 98 | 100 | 55 | 91 | 61 |
| COc1cc(C=NNc2ncnc3c2cnn3-c2ccccc2)ccc1O [GW513184X] | 100 | 100 | 100 | 28 | 84 | 7.7 | 87 | 100 | 78 | 43 |
| NS(=O)(=O)c1ccc(N/N=C2\C(=O)Nc3ccc(C(=O)NCc4ccncc4)cc32)cc1 [GW300657X] | 69 | 86 | 76 | 100 | 83 | 27 | 35 | 54 | 100 | 19 |
